Results as given in article PMC5349851, “Combinatorial bZIP dimers display complex DNA-binding specificity landscapes”.

molecular target: ATF6B;ATF6B (Homo sapiens;Homo sapiens, UniProt Q99941;Q99941 316-391;316-391, |); assay: SELEX-seq (CSI, HT-SELEX, round 3); SELEX-seq: 1x PBS (10 mM phosphate, 137 mM NaCl, 2.7 mM KCl) pH 7.6, 2.5 mM DTT, 50 ng/ul poly dI-dC, 0.1% BSA, 50 nM biotinylated bZIP (1:3 with partner for heterodimers), 100 nM library, room temperature, 1 h, 3 rounds; high values mean tight binding; details: protein: recombinant;recombinant; copies: 1;1; dsDNA, one strand shown
Sequence (Q99941 other isoform, or with tags, fused parts or gaps |, chain 1 of 2): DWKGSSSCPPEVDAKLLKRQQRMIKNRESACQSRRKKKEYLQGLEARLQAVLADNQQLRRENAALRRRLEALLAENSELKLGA
Sequence (Q99941 other isoform, or with tags, fused parts or gaps |, chain 2 of 2): as the sequence (Q99941 other isoform, or with tags, fused parts or gaps |, chain 1 of 2) above

Sequence	binding signal
ATGACGTAAT	0.00248 relative CSI intensity (max = 1)
CCTGACGTCA	0.00121 relative CSI intensity (max = 1)
ATGACGTCAT	0.0846 relative CSI intensity (max = 1)

molecular target: ATF6;ATF6 (Homo sapiens;Homo sapiens, UniProt P18850;P18850 297-371;297-371, |); assay: as above; details: protein: recombinant;recombinant; copies: 1;1; dsDNA, one strand shown
Sequence (P18850 other isoform, or with tags, fused parts or gaps |, chain 1 of 2): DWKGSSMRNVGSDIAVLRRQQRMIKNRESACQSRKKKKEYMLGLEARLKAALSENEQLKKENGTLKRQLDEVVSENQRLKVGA
Sequence (P18850 other isoform, or with tags, fused parts or gaps |, chain 2 of 2): as the sequence (P18850 other isoform, or with tags, fused parts or gaps |, chain 1 of 2) above

Sequence	binding signal
ATGACGTAAT	0.0093 relative CSI intensity (max = 1)
CCTGACGTCA	0.00545 relative CSI intensity (max = 1)
ATGACGTCAT	0.437 relative CSI intensity (max = 1)
ATGACGCAAT	0.00207 relative CSI intensity (max = 1)

molecular target: T1, CREB1;CREB1 (Homo sapiens;Homo sapiens, UniProt P16220;P16220 260-327;260-327, |); assay: as above; details: protein: recombinant;recombinant; copies: 1;1; dsDNA, one strand shown
T1 sequence 1: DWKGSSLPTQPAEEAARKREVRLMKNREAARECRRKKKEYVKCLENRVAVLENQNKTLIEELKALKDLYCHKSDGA
T1 sequence 2: T1 sequence 1

Sequence	binding signal
ATGACGTAAT	0.00977 relative CSI intensity (max = 1)
CCTGACGTCA	0.0218 relative CSI intensity (max = 1)
ATGACGTCAT	0.577 relative CSI intensity (max = 1)

molecular target: T2, CREB3;CREB3 (Homo sapiens;Homo sapiens, UniProt O43889;O43889 141-221;141-221, |); assay: as above; details: protein: recombinant;recombinant; copies: 1;1; dsDNA, one strand shown
T2 sequence 1: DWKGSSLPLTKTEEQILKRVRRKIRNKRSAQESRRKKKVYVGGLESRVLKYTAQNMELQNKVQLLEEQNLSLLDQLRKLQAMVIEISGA
T2 sequence 2: T2 sequence 1

Sequence	binding signal
ATGACGTAAT	0.0113 relative CSI intensity (max = 1)
CCTGACGTCA	0.0218 relative CSI intensity (max = 1)
ATGACGTCAT	0.325 relative CSI intensity (max = 1)
ATGACGCAAT	0.00195 relative CSI intensity (max = 1)

molecular target: ATF5;ATF6B (Homo sapiens;Homo sapiens, UniProt Q9Y2D1;Q99941 199-275;316-391, |); assay: as above; details: protein: recombinant;recombinant; copies: 1;1; dsDNA, one strand shown
Sequence (Q99941 other isoform, or with tags, fused parts or gaps |): as the sequence (Q99941 other isoform, or with tags, fused parts or gaps |, chain 1 of 2) above

Sequence	binding signal
ATGACGTAAT	0.0108 relative CSI intensity (max = 1)
CCTGACGTCA	0.0183 relative CSI intensity (max = 1)
ATGATGCAAT	0.0122 relative CSI intensity (max = 1)
ATGACGTCAT	1 relative CSI intensity (max = 1)
ATGACGCAAT	0.00498 relative CSI intensity (max = 1)

molecular target: T3, ATF5;CREBZF (Homo sapiens;Homo sapiens, UniProt Q9Y2D1;Q9NS37 199-275;195-272, |); assay: as above; details: protein: recombinant;recombinant; copies: 1;1; dsDNA, one strand shown
T3 sequence 1: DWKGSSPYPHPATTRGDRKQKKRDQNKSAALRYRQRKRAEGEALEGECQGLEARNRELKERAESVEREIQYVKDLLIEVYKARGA
T3 sequence 2: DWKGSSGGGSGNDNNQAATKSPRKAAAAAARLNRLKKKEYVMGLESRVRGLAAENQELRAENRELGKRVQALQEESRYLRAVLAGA

Sequence	binding signal
ATGACGTAAT	0.0175 relative CSI intensity (max = 1)
CCTGACGTCA	0.0084 relative CSI intensity (max = 1)
ATGATGCAAT	0.00335 relative CSI intensity (max = 1)
ATGACGTCAT	1 relative CSI intensity (max = 1)
ATGACGGAAT	0.0025 relative CSI intensity (max = 1)
ATGACGCAAT	0.0123 relative CSI intensity (max = 1)
